Sampled rows, rich in hits. Any-hit rate of the full collection: about 3.7%.
rRNA inh HTS: selective bacterial rRNA inhibition in E. coli; 1.6% of 350,000 active; AID 720706; GFP signal change (wild-type ribosome), % (test concentration not listed); E. coli WT GFP vs humanized-ribosome RFP mutants, fluorescence, 24 h; active compounds read low; DMSO median 0, no signal -100;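 active means significant combined selectivity score with lowered wild-type GFP, culture density cut under 30%, mutant RFP and density less affected; inactive means any of these conditions unmet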
Wnt act: activates Wnt/beta-catenin signaling in a reporter cell assay. 1.2% of 300,000 active. activator, plate reader. activation, % at 9.35 µM. AID 743398; in the data active means activation above about 30%, passing the limit was not always enough; inconclusive means no clear call, values can overlap the other calls;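 further: 0% = neutral control wells and 100% = positive control wells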
MITF act: activators of MITF-driven TRPM1 promoter activity in SK-MEL-5 cells; SK-MEL-5 TRPM1-promoter luciferase, 24 h; % of positive control, neutral wells = 0; activation, % at 12.5 µM; 0.75% of 300,000 active;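 active means mean activation of at least 80% with every replicate also reaching 80%; inconclusive means mean reaches 80% but some replicate falls short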;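 further: 0% = neutral control wells and 100% = parthenolide positive control wells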
MLL AF4-AF9 inh: blocks AF4 peptide binding to human AF9 | AlphaScreen, biotin-AF4 peptide binding to FLAG-AF9 | 0.47% of 350,000 active | P42568 | inhibition, % at 10 µM;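 active means every replicate reaching a set inhibition limit, whatever the replicate mean, cut at about 25% in these data; inconclusive means mean inhibition reaches that limit but some replicates miss it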;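 further: 0% = plate neutral control median and 100% = total signal loss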
Target sequence (P42568 whole entry, looked up): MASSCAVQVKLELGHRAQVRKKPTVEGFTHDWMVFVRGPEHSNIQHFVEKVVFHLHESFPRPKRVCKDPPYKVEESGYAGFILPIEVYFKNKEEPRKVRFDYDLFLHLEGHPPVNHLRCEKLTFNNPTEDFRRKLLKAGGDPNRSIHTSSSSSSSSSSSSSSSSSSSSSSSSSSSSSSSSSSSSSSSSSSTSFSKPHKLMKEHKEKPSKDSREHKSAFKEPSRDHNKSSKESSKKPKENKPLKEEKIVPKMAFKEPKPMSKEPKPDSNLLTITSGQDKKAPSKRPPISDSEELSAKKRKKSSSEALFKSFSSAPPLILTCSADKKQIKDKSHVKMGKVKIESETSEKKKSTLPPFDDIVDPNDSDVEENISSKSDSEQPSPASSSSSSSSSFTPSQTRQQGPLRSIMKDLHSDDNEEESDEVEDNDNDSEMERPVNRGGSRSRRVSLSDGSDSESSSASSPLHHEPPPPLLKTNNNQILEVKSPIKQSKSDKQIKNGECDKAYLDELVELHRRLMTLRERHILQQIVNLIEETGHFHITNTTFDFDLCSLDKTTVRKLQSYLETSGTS
esBAF inh: blocks esBAF chromatin remodeling in mouse ES cells; Bmi1-luciferase knock-in reporter, 24 h; 100% = twice the neutral-well signal; reporter increase, % at 12.5 µM; 2% of 350,000 active; AID 602393; in the data active means activation above about 40%; inconclusive means no clear call, values can overlap the other calls;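 further: 0% = median of the plate's neutral control wells and 100% = double that signal; a rise in the Bmi1 reporter signal indicates esBAF inhibition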
Active calls of the source: *; ? = inconclusive; . = no result shown.

SMILES	rRNA inh HTS	Wnt act	MITF act	MLL AF4-AF9 inh	esBAF inh
CC1CCc2sc3ncnc(N4CCOCC4)c3c2C1 (configuration not stated)	.	.	-2	.	-12
O=C(Nc1ccc2nc(-c3ccccc3)[nH]c2c1)c1ccco1	.	54*	.	.	54*
COc1ccccc1Nc1nc(-c2cccs2)cs1	5	22	62	4	52*
COC(=O)C1=C(C)N(Cc2ccccc2C(F)(F)F)C(=NCc2ccc3c(c2)OCO3)NC1c1cccc(F)c1 (configuration not stated)	-42	-3	.	.	.
Cc1cc(OCc2cc(C(=O)N(C)Cc3ccccn3)no2)cc(C)c1Cl	-32	?	97*	-1	75*
O=C(c1cccs1)N1CCN(Cc2ccccc2)CC1	6	-2	-16	-28	.
Nc1ccccc1SC1CC(=O)N(c2ccc3c(c2)OCCO3)C1=O (configuration not stated)	10	35*	.	3	.
Cc1c(C(=O)/C=C/c2ccccc2F)c2cc(O)ccc2n1C	0	-4	.	0	57*
NC(=O)C1CCN(Cc2nc(-c3cccs3)no2)CC1	3	2	.	0	-1
COc1ccc(C(=O)N2CCN(c3ccc(F)cc3)CC2)cc1S(=O)(=O)NC1CC1	.	25	41	0	50*
O=C1NC(=O)/C(=C/c2ccccn2)S1	-9	-3	7	-2	45*
Cc1ccoc1C(=O)Nc1cccc2ccccc12	-11	20	26	0	42*
Cc1ccccc1NC(=O)CC(=O)c1ccccc1	10	0	13	-3	10
CC1(C)NC(=O)N(CC(=O)OCc2cc(=O)n3cc(Br)ccc3n2)C1=O	7	-1	4	0	.
CC1(C(=O)OCc2cc(=O)n3cc(Br)ccc3n2)CC1(Cl)Cl (configuration not stated)	-15	6	?	4	83*
CC(C)CC(=O)c1c[nH]c(C(=O)NCCc2ccccn2)c1	.	3	11	.	17
O=C(CCCN1C(=O)C(c2ccccc2)Oc2cccnc21)Nc1cccc(F)c1 (configuration not stated)	-27*	0	-6	-2	-3
CC(=O)CSc1nnc(C(F)(F)F)n1C	11	-2	.	33*	.
CC(NC(=O)CCC1COc2ccccc2O1)c1ccccc1 (configuration not stated)	.	.	3	.	4
COc1ccc(CCN2CC(C(=O)NCCc3ccccc3C(F)(F)F)CCC2=O)cc1 (configuration not stated)	-3	9	46	1	49*
COc1cccc(-c2ccc3ncnc(NCc4cccs4)c3c2)c1	0	0	-5	3	-5
Cc1ccc(C(=O)/C=C/c2cn(CN3CCN(C)CC3)c3ccccc23)cc1	.	.	80	.	55*
CN(Cc1ccccc1)C(=O)c1ccc(NC(=O)Cc2ccc(NC(=O)C3CCCN(C(=O)CCc4ccccc4)C3)cc2)cc1 (configuration not stated)	2	-2	-43	-1	-3
CC(C)(C)NC(=O)NC(=O)CSc1nncs1	14	-1	-4	0	.
CCOC(=O)c1ccc(S(=O)(=O)NCCNCc2ccccc2)cc1	-2	39*	2	0	-4
SMILES	rRNA inh HTS	Wnt act	MITF act	MLL AF4-AF9 inh	esBAF inh
CC(=O)N(c1ccccc1)c1nnc(-c2cnc(C)cn2)s1	6	7	98*	-1	.
COc1ccccc1/C=C/C(=O)Oc1cccc2cccnc12	1	62*	14	1	.
Cc1cc(F)c(F)c(C(=O)N2C(C)CCCC2C)c1Cl (configuration not stated)	-7	1	.	-1	.
Cc1ccc(SCc2noc(C(=O)NCC3CCCO3)c2C(=O)O)cc1C (configuration not stated)	-24*	-2	15	-3	-10
CCOC(=O)C(C)N1C(=O)S/C(=C/c2cc(C)n(-c3ccccn3)c2C)C1=O (configuration not stated)	.	47*	34	.	21
Cn1nc(C(=O)Nc2ccc(S(=O)(=O)N3CCCCC3)cc2)c2ccccc2c1=O	-21*	0	-9	3	6
Nc1cc([N+](=O)[O-])ccc1OCc1ccccc1	.	48*	35	2	.
CN1C(=O)[C@H]2[C@@H](C3CC3)N3C(=O)CN(CC4CC4)C(=O)[C@@]3(C)[C@H]2C1=O	10	-2	-7	-1	.
O=C(NCC[C@H]1CC[C@H](NS(=O)(=O)c2cccc(F)c2)[C@@H](CO)O1)C1CC1	1	.	.	2	-1
COc1cc(Cl)c(C)cc1NC(=O)c1ccc2c(c1)OCO2	11	2	.	5	46*
N#Cc1nc(-c2ccccc2F)oc1NCc1cccc2c1OCO2	-29*	0	-5	-30	0
Cc1cc(/C=C(\C#N)C(=O)Nc2ccccc2F)c(C)[nH]1	6	19	106*	0	29
NC(=O)c1cc(S(=O)(=O)N2CCOCC2)ccc1Sc1ccccc1N	7	3	-12	1	.
CCOC(=O)C1CCN(C(=O)c2ccc(Cl)c(NC3=NC4CS(=O)(=O)CC4S3)c2)CC1 (configuration not stated)	7	-3	7	25*	3
Cc1nc(SCC(=O)N2CC(=O)Nc3ccccc32)nc(C)c1C	2	-1	-8	-4	.
Cc1ccc(C)c(S(=O)(=O)Nc2ccccc2C(=O)Nc2ccc(S(=O)(=O)Nc3ncccn3)cc2)c1	-31*	-2	-1	4	.
C[C@H](CO)N1C[C@H](C)[C@@H](CN(C)C)Oc2ccc(NC(=O)Cn3cnnn3)cc2CC1=O	3	.	.	-2	0
Cc1ccc2cc(NC(=O)c3ccc(C(C)(C)C)cc3)ccc2n1	-20	-2	37	-2	6
CC1(C)CC(=O)c2c(O)cc(OCc3ccc([N+](=O)[O-])cc3)cc2O1	.	.	78	.	47*
CCOC(=O)c1cnc(SCc2ccc(C)cc2)nc1N	.	.	74	.	61*
O=S(=O)(NCc1c(Cl)cccc1Oc1ccccc1)c1ccc(F)cc1	-39*	0	1	-8	.
CCOC(=O)c1ccc2c(c1)N(Cc1ccccc1C)C(=O)c1ccccc1S2=O (configuration not stated)	.	.	8	.	-1
CC(C)N1CCc2c(sc(NC(=O)CCS(=O)(=O)c3ccccc3)c2C(N)=O)C1	10	3	-1	-4	.
COc1ccc(-c2nn(-c3ccccc3)cc2/C=N/Nc2cccc(C(=O)O)c2)cc1	-10	3	41	1	47*
CCOc1cc(N2CCOCC2)c(OCC)cc1NC(=O)c1ccc(S(C)(=O)=O)cc1	2	-1	2	-2	-9
BrC(=C\c1ccccc1)/C=N/N1CCN(c2ccccc2)CC1	-2	4	11	3	.

Screens from PubChem BioAssay.
